Results on five compounds are retold here after PubChem BioAssay (NCATS).

A short description of assay [1]: AP1 Signaling Pathway (AID 357; active = well fitted curve in either direction with a large enough effect, not every such curve was filed as active; also: % is scaled to controls: 0 for no effect and ±100 for the full control effect). To be noted: ME-180 AP-1-bla reporter, EGF-induced, beta-lactamase ratio, 5 h; at 7.69 µM (top of the series) unless noted. The method, boiled down: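 AP-1-bla ME-180 cells with beta-lactamase reporter under AP-1 response element, stimulated with EC50 EGF; compounds titrated, 5 hours at 37 degrees Celsius. CCF4 read at 460/530 nm ratio; positive and negative modulators judged by AC50.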

Assay [2] deals with Cytochrome P450 1A2 (Homo sapiens) (UniProt P05177). In words: p450-cyp1a2 (AID 410; calls by dose curve; also: potency is read from the fitted curve at half-maximal effect). The method, boiled down:
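20nM CYP1A2 with 100uM Luciferin-ME (at Km) in 100mM KPO4; compound preincubated 10 min, NADPH regeneration added, 60 min at room temperature. Luciferin quantified by luminescence after detection reagent; normalized to 57 uM furafylline.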

A short description of assay [3]: NFAT Signaling Pathway (AID 444; active = well fitted curve in either direction with a large enough effect, not every such curve was filed as active;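 also: carbachol stimulus at about its EC50 of 1 µM final; % is scaled to controls: 0 for no effect and ±100 for the full control effect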). To be noted: Jurkat NFAT-bla M1, carbachol, beta-lactamase ratio, 5 h; at 7.69 µM (top of the series) unless noted. The method, boiled down:
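Read-out: CCF4 FRET ratio (460 nm/530 nm) after 1 h RT dye loading, used for %activity and AC50 from titration series. Cells: Jurkat NFAT-β-lactamase/M1 line, treated with compound plus 1 uM carbachol for 5 h, 37 °C.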

A short description of assay [4]: Stat Signaling Pathway (AID 446; active = well fitted curve in either direction with a large enough effect, not every such curve was filed as active;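 also: ME-180 cervical cancer cells given 40 pM IL-6 alongside compound; SIE-controlled beta-lactamase reporter measured as 460/530 nm FRET emission ratio; % is scaled to controls: 0 for no effect and ±100 for the full control effect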). To be noted: ME-180 SIE beta-lactamase reporter, IL-6 stimulated, 5 h; at 7.69 µM (top of the series) unless noted. The essentials: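 Reporter line: ME-180 cervical carcinoma, SIE-beta-lactamase. Treatment: compound with 40 pM IL-6, 5 hrs, 37 C, in low-serum OPTI-MEM with 10 mM HEPES pH 7.3. Detection: 460/530 nm fluorescence.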

The target of assay [5] is Glucocorticoid receptor (Homo sapiens) (UniProt P04150). The experiment in a line: GR-GFP Redistribution (AID 450;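 active = compounds whose dose series gives a full or clear partial fitted curve of increased nuclear translocation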; also: potency is read from the fitted curve at half-maximal effect). To be noted: U2OS GR-GFP nuclear translocation, laser cytometry, 2 h.
Chain of Glucocorticoid receptor (Homo sapiens) (P04150 whole entry, looked up, the tested form may be a part): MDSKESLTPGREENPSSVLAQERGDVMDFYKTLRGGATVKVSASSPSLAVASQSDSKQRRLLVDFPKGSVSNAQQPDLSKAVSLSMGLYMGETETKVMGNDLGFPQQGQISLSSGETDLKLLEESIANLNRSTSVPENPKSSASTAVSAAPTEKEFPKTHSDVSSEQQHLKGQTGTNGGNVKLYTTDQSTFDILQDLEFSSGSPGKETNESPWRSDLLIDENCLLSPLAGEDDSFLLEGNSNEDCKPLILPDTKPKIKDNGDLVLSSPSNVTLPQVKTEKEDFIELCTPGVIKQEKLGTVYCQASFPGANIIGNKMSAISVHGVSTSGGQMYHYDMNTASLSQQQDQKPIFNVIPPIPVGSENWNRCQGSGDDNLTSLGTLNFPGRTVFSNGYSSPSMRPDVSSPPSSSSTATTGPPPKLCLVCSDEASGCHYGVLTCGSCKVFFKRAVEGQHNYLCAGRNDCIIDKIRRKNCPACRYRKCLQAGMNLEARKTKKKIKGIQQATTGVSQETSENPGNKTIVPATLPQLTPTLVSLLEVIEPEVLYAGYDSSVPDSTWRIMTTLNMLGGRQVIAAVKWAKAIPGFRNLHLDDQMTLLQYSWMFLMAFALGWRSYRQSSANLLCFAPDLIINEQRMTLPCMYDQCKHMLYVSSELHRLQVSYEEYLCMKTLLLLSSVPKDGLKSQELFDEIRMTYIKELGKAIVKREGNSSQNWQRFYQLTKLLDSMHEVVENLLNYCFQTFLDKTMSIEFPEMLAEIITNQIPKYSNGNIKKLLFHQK
Assay [6] has the same target. In words: GR-EFC Redistribution (AID 451; calls by dose curve; also: potency is read from the fitted curve at half-maximal effect). To be noted: CHO-K1 GR-EFC translocation, beta-gal luminescence, 2 h. The method, boiled down: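 Translocation of GR-ED fusion to nuclear EA restores b-gal, read by luminescence after 1 h room-temperature detection. Engineered CHO-K1 biosensor cells, 1,000/well, exposed 2 h at 37 C to titrations up to 46 uM final.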
Assay [7] addresses Mitogen-activated protein kinase 10 (Mus musculus) (UniProt Q61831). The experiment in a line: JNK3 AlphaScreen Assay (AID 530; active = well fitted curve in either direction with a large enough effect, not every such curve was filed as active;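 also: kinase came from lysate of stimulated human HepG2 cells; signal reports phosphorylation of biotinylated GST-cJun 1-79 at Ser73 with 10 µM ATP; % is scaled to controls: 0 for no effect and ±100 for the full control effect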). The method, boiled down:
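Compound titrations were preincubated 15 minutes at room temperature with substrate, antibody and pre-activated JNK3-containing HepG2 lysate. Reactions were started with 10 uM ATP and stopped with EDTA-containing bead buffer for AlphaScreen detection.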

Assay [8] addresses 3',5'-cyclic-AMP phosphodiesterase 4B (Homo sapiens) (UniProt Q07343). In words: qHTS Assay for Inhibitors of PDE-IV (AID 607; active = well fitted activation curve with a large enough effect in the main read-out, with a control signal flat, not every such curve was filed as active; also: % of control where 0% means no effect). The method, boiled down: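 Cell-based read-out of cAMP via a modified cyclic nucleotide-gated channel and membrane potential dye (535/590 nm) in HEK293 cells expressing PDE4 endogenously. Compounds tested up to 22.9 uM final; 100 uM RO 20-1724 reference.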

Assay [9] addresses Guanine nucleotide-binding protein G(i) subunit alpha-1 (Homo sapiens) (UniProt P63096). The experiment in a line: qHTS Assay for Inhibitors of RGS12 GoLoco Motif Activity (Green Fluorophore) (AID 879).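 Also: 0% = labeled peptide with Gαi1 and full inhibition = labeled peptide alone without protein; negative values mean loss of peptide binding seen as reduced polarization.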 The essentials: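 Fluorescence polarization assay: 50 nM Gαi1 with 10 nM FITC-labeled RGS12 GoLoco peptide in 10 mM Tris pH 7.5, 150 mM NaCl, 0.1 mM GDP, 0.05% NP40, 10 min at room temperature with compound.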

Assay [10] is described as follows: qHTS Assay for Identification of Small Molecule Agonists for Thrombopoietin (TPO) Signaling Pathway (AID 917). Also: % is scaled to controls: 0 for no effect and ±100 for the full control effect. The essentials:
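Luminescence from a Glycoprotein IIb promoter–driven luciferase reporter served as read-out in murine Ba/F3 cells carrying the human TPO receptor. Cells, deprived of IL-3 overnight, received compounds with 26 pM TPO and were incubated 24 hrs at 37 C.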

Assay [11] has as its target Muscarinic acetylcholine receptor M1 (Rattus norvegicus) (UniProt P08482). The experiment in a line: qHTS Assay for Antagonists of Acetylcholine Muscarinic M1 Receptor: Measurement of IP-One Response (AID 944). Also: nearly all actives have a fitted effect of over 75% in size. The method, boiled down:
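CHO cells stably expressing rat M1, pretreated 10 min with compound, then stimulated 30 min with carbachol at EC80 (200 nM) in LiCl-containing buffer pH 7.4; IP1 accumulation read by HTRF competition (665/620 nm).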

In assay [12] the target is Pyruvate kinase (Leishmania mexicana) (UniProt Q27686). The experiment in a line: qHTS Validation Assay for Inhibitors of Leishmania Mexicana Pyruvate Kinase (AID 945).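 Also: 0% = DMSO only neutral control wells.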 The method, boiled down:
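Eight-point qHTS titrations; enzyme 0.2 nM LmPYK (E451W mutant); substrates 0.5 mM PEP, 0.1 mM ADP; 7 mM MgCl2; 1 h room temperature; PKLight luminescence normalized to neutral control.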

Assay [13] concerns the target Pyruvate kinase PKM (Homo sapiens) (UniProt P14618). The experiment in a line: qHTS Assay for Activators of Human Muscle Pyruvate Kinase (AID 954; active = well fitted curve in the direction sought with a large enough effect, not every such curve was filed as active;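 also: 0% = uninhibited enzyme and -100% = no enzyme or full thiadiazolimine inhibition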). The method, boiled down:
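Human PKM2 activity is measured as ATP generation, detected by luciferase-coupled luminescence. The enzyme (0.1 nM) acts on 0.5 mM PEP and 0.1 mM ADP for 1 h at ambient temperature; data are normalized to uninhibited and full-inhibition wells.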

Assay [14] concerns the target Alpha-galactosidase (Coffea arabica) (UniProt Q42656). The experiment in a line: Counterscreen for Glucocerebrosidase Inhibitors: qHTS Assay for Coffee Bean alpha-Galactosidase at pH 4.5 (AID 957).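 Also: plate controls were enzyme alone for no effect and no enzyme for full effect.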 The essentials: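 Coffee bean enzyme (2 nM) with 80 uM 4-methylumbelliferyl alpha-D-galactopyranoside in 50 mM citric acid, 0.005% Tween-20, pH 4.5, 20 min at room temperature; compounds 0.7 nM–77 uM. Stopped at pH 10, fluorescence 365/440 nm; AC50 from Hill fits.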

For assay [15], the target named is Alpha-galactosidase A (Homo sapiens) (UniProt P06280). The experiment in a line: Counterscreen for Glucocerebrosidase Inhibitors: qHTS Assay for Human alpha-Galactosidase at pH 4.5 (AID 992). Also: 0% is about no effect. The method, boiled down:
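Quantitative HTS: compounds tested from 0.7 nM up to 77 uM against 2 nM enzyme with 80 uM 4-MU alpha-D-galactopyranoside. The 20 min room-temperature reaction is stopped with 1M NaOH/1M glycine, pH 10.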

The target of assay [16] is alpha-glucosidase (Oryza sativa, rice) (UniProt Q653V4). In words: Counterscreen for Glucocerebrosidase Inhibitors: qHTS Assay for Rice alpha-Glucosidase at pH 5.0 (AID 997).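 Also: 0% = full activity with enzyme and -100% = basal without enzyme.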 The essentials: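 Rice alpha-glucosidase (4 nM final) with 400 uM 4-methylumbelliferyl-alpha-D-glucopyranoside in citrate buffer pH 5.0, 20 min at room temperature, stopped at pH 10; fluorescence 365/440 nm, compounds 0.7 nM–77 uM, AC50 from Hill fits.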

The target of assay [17] is Alpha-galactosidase (Coffea arabica) (UniProt Q42656). In words: Counterscreen for Glucocerebrosidase Inhibitors: qHTS Assay for Coffee Bean alpha-Galactosidase at pH 5.9 (AID 998).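 Also: plate controls were uninhibited enzyme for no effect and no-enzyme basal signal for full effect.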 The method, boiled down:
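Compounds were titrated from 0.7 nM to 77 uM against green coffee bean alpha-galactosidase (2 nM) using 80 uM fluorogenic 4-methylumbelliferyl substrate. After 20 min at room temperature, reactions were stopped at pH 10 and read by fluorescence.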

Assay [18] concerns the target Cytochrome P450 3A4 (Homo sapiens) (UniProt P08684). In words: qHTS Assay for Activators of Cytochrome P450 3A4 (AID 885). Also: nearly all actives have a fitted effect of over 65% in size. The essentials:
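Signal was normalized against complete inhibition by 57 uM ketoconazole. The reaction used 20nM CYP3A4 with 25uM Luciferin-PPXE, 10-min compound preincubation and a 60-min NADPH-supported step at RT.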

Each structure is given as a SMILES string. Values without a mark were called inactive. Results filed as inconclusive are left out. The source made the active and inactive calls. Unless noted, calls follow the shape of the dose curve; as a rule, active = well fitted curve in the direction sought with a large enough effect; inconclusive = small, poorly fitted or top-dose-only effect, or another doubt; inactive = no such curve, though single readings can be large; an effect the other way counts as inactive or inconclusive.

Chain of Alpha-galactosidase (Coffea arabica) (Q42656 whole entry, looked up): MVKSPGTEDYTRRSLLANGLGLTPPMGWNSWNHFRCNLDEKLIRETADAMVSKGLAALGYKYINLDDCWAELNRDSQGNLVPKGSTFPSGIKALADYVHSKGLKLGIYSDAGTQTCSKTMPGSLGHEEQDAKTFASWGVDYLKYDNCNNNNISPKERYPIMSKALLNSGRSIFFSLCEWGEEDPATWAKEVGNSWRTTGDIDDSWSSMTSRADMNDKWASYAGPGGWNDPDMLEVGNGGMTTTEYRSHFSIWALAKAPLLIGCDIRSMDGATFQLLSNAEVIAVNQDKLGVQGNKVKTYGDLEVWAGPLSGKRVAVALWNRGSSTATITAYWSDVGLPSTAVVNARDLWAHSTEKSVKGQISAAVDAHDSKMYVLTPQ
Chain of Alpha-galactosidase A (Homo sapiens) (P06280 whole entry, looked up): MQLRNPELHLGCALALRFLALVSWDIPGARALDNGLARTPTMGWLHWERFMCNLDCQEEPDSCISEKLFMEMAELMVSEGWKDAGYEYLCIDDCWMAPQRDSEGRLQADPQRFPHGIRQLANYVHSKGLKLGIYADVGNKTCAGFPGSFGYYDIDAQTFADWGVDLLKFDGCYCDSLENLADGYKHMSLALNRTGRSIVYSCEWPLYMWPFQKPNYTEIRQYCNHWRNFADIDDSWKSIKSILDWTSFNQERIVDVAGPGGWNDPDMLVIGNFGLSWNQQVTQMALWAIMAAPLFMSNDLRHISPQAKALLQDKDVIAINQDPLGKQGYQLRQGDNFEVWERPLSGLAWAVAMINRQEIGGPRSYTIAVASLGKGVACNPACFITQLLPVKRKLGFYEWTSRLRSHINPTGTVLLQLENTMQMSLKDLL
Chain of Guanine nucleotide-binding protein G(i) subunit alpha-1 (Homo sapiens) (P63096 whole entry, looked up): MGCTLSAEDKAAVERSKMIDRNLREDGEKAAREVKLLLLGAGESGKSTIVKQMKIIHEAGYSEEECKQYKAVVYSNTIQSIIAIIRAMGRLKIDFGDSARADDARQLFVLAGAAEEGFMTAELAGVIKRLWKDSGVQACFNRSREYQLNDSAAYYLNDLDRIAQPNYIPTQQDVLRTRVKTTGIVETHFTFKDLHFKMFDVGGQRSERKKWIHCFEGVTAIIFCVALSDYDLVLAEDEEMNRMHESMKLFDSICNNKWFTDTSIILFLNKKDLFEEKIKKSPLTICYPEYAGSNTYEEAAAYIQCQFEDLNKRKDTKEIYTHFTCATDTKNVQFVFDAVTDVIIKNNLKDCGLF
Chain of Muscarinic acetylcholine receptor M1 (Rattus norvegicus) (P08482 whole entry, looked up): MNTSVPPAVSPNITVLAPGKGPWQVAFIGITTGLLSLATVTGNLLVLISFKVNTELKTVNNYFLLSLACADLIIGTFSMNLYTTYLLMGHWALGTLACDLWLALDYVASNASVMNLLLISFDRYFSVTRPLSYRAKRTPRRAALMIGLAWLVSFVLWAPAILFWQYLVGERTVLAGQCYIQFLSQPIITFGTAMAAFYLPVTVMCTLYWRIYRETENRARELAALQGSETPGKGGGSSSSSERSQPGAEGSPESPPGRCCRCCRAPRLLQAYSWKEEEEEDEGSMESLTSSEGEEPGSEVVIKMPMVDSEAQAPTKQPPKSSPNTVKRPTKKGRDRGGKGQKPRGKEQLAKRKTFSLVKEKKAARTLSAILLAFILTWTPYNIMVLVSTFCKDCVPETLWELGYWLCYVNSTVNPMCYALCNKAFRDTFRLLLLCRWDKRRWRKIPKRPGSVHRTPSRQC
Chain of 3',5'-cyclic-AMP phosphodiesterase 4B (Homo sapiens) (Q07343 whole entry, looked up): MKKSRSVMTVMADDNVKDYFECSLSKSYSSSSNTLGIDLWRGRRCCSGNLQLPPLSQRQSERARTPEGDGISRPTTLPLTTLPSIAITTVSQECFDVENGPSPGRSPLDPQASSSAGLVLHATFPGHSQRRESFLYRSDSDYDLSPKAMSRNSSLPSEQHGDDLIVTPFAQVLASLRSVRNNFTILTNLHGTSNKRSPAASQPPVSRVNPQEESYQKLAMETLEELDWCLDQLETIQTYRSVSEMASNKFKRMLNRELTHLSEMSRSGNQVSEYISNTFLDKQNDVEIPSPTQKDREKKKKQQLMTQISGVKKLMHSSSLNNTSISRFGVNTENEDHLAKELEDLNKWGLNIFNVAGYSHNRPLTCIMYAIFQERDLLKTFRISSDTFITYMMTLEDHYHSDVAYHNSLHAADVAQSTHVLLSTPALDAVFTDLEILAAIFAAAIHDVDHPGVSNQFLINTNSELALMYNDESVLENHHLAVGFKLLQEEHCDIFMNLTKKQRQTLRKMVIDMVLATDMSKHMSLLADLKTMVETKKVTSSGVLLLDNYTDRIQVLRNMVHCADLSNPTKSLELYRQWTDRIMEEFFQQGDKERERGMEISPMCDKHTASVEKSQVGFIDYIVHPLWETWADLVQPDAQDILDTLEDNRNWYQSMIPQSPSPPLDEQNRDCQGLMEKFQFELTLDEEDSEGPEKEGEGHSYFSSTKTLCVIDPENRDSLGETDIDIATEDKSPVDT
Chain of Pyruvate kinase PKM (Homo sapiens) (P14618 whole entry, looked up): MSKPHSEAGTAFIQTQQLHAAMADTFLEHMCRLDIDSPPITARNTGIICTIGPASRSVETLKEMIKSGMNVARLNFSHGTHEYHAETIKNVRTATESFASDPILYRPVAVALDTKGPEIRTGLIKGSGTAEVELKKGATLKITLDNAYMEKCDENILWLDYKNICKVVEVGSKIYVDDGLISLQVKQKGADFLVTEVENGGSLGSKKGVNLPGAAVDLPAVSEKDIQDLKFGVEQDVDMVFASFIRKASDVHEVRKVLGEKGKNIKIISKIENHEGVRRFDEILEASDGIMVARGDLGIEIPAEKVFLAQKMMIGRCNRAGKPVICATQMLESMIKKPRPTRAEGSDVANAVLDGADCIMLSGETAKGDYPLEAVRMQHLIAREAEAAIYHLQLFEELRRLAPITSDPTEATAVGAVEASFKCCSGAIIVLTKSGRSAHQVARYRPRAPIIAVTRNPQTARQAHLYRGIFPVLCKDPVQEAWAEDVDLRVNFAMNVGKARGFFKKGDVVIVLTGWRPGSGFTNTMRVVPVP
Chain of Cytochrome P450 1A2 (Homo sapiens) (P05177 whole entry, looked up): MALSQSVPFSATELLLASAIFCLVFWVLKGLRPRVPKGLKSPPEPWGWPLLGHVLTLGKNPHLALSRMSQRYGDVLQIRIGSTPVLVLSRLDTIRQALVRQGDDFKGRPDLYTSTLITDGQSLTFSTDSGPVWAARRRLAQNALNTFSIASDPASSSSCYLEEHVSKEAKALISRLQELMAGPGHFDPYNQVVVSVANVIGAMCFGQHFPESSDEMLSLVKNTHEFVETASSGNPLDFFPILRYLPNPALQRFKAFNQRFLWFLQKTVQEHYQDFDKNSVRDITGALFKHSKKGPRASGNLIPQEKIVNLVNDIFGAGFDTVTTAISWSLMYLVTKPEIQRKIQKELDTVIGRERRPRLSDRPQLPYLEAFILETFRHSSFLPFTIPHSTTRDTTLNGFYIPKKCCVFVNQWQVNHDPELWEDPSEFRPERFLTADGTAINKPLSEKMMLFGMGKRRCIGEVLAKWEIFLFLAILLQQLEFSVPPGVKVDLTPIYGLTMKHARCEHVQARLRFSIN
Chain of Pyruvate kinase (Leishmania mexicana) (Q27686 2-499 E452W): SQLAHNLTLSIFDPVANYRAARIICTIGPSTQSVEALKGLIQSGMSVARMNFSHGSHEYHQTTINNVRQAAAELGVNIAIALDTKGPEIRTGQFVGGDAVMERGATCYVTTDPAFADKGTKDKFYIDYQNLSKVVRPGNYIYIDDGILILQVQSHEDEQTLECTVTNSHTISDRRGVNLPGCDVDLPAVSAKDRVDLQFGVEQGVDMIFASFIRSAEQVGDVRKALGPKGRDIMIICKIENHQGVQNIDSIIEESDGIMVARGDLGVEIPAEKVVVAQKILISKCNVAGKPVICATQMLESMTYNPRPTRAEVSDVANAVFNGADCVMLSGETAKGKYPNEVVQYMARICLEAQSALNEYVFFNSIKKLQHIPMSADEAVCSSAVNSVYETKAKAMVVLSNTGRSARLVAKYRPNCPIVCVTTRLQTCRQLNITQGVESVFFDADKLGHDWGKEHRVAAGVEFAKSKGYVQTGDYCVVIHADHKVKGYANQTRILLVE

For the compound `COC(=O)[C@H](N)CCCN=C(N)N[N+](=O)[O-]`, the figures for the activity change, negative = inhibition in [1] and in [3] were -2.03% [at 38 µM] and 13% [at 38 µM], respectively. The Potency entry in assay [2], in assay [7] and in [11] was “inactive” in each case. In addition, the activity, negative = inhibition in assay [4] is 3% [at 38 µM]. Besides, the Potency in assay [5] and in [6] was greater than 46 µM throughout. In addition, the call in [8], in assay [9], in [10], in [12], in assay [13] and in assay [14] was inactive. In addition, the result in assay [15], in [16] and in [17] was inactive.
As for `C=CCN1CC[C@]23c4c5ccc(O)c4O[C@@H]2/C(=N/NC(=O)c2ccccc2)CC[C@@]3(O)[C@H]1C5`, the activity change, negative = inhibition in assay [1] is -2.73% [at 38 µM]; in assay [3], -2.19% [at 38 µM]. For the same compound, the Potency entry in [2], in [7], in assay [18] and in assay [11] was “inactive” each time. In addition, the activity, negative = inhibition in [4] was -23.6% [at 38 µM]. Moreover, the Potency in [5] and in assay [6] was greater than 46 µM throughout. Moreover, the outcome in assay [8], in [9], in [10], in [12], in [13] and in [14] was inactive. Moreover, the call in assay [15], in assay [16] and in [17] was inactive.
On to `COc1ccc2c(c1)[C@]13CCCC[C@@H]1[C@H](C2)NCC3`, for which the activity change, negative = inhibition was 15.6% [at 38 µM] in assay [1] and 4.42% [at 38 µM] in assay [3]. Also, the Potency entry in [2], in assay [7], in assay [18] and in assay [11] was “inactive” each time. Moreover, in assay [4], the activity, negative = inhibition is -11.2% [at 38 µM]. In addition, the Potency in assay [5] and in [6] was greater than 46 µM in each case. Besides, the compound was classed as inactive in assay [8], in [9], in [10], in [12], in assay [13] and in assay [14]. For the same compound, the result in assay [15], in assay [16] and in assay [17] was inactive.
For the compound `N[C@H](CCl)C(=O)O`, the figures for the activity change, negative = inhibition in [1] and in assay [3] were 0.76% [at 38 µM] and 14.9% [at 38 µM], respectively. Further, the Potency result in [2] and in assay [7] was “inactive” in each case. The activity, negative = inhibition in assay [4] is -9.55% [at 38 µM]. For the same compound, the Potency in assay [5] and in assay [6] was greater than 46 µM in each case. For the same compound, the outcome in assay [8], in assay [9], in [10], in [12], in assay [13] and in [14] was inactive. The compound was classed as inactive in [15], in assay [16] and in assay [17].
With `N[C@H](Cc1ccc(N(CCCl)CCCl)cc1)C(=O)O`, the activity change, negative = inhibition was 23.8% [at 38 µM] in assay [1] and -21.6% [at 38 µM] in assay [3]. The Potency is 15.8 µM (active) in [2], greater than 46 µM in assay [5] and greater than 46 µM in assay [6]. Moreover, the activity, negative = inhibition in assay [4] is 4.88% [at 38 µM]. Further, the Potency entry in assay [7] and in [11] was “inactive” each time. In addition, the result in [8], in assay [9], in assay [12], in [13], in assay [14] and in assay [15] was inactive. The call in assay [16] and in assay [17] was inactive.
